Compound activity deposited in PubChem by National Center for Advancing Translational Sciences (NCATS).
HepG2 tox: kills HepG2 cells in TGF-b inhibitor counter-screen. HepG2 CAGA-GFP viability, ATP luminescence, 18 h. 0.76% of 410,000 active. Potency, µM (highest dose often 46.1 µM), actives largely listed as cytotoxic
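CellTiter-Glo luminescence gave cytotoxicity after 18 hours at 37 degrees C. The cells were HepG2 CAGA-GFP in 1% FBS DMEM, stimulated with 500 pg/mL TGF-beta after compound addition. %Activity was normalised to no-cell wells (complete cell-killing) and DMSO (no toxicity), and curves were fitted and classified.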
RORg inh: ROR gamma (mouse) transcription inhibition. Potency, µM (highest dose often 53.6 µM), hits mostly inhibitors. AID 2551. Drosophila S2 Gal4-RORgamma UAS-luciferase reporter, 20 h. 5.4% of 310,000 active; further: nearly all actives have a fitted effect of over 60% in size
Target sequence (P51450 whole entry, looked up, the tested form may be a part): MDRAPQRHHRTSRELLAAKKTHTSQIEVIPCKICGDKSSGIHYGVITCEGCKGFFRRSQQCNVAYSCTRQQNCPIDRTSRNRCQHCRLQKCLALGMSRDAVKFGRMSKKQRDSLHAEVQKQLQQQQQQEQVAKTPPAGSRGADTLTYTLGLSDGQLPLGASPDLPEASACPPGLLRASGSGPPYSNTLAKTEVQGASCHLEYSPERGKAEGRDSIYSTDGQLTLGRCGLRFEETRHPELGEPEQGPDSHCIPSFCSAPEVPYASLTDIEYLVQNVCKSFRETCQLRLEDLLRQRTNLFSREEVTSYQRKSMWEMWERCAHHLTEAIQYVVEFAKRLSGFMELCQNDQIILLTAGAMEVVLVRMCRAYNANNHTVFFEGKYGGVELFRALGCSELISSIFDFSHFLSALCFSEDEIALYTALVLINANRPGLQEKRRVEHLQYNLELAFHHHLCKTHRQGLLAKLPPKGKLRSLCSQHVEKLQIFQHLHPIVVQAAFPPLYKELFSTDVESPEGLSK
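A Gal4/UAS one-hybrid system in insect cells: metallothionein-promoter Gal4–ROR gamma fusion plus Photinus luciferase reporter. Copper sulfate 700 uM final, 20 hr ambient incubation, luminescent detection after 10 min with reagent.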
ATXN viability: reduces viability in counter-screen for ATXN expression inhibitors | S2 cells (HEK-293 line with an ATXN2-luciferase reporter) viability, CellTiter-Fluor protease fluorescence, 24 h | Potency, µM (highest dose often 56.7 µM), usual class: cytotoxic | 0.49% of 400,000 active | AID 651635; further: nearly all actives have a fitted effect of over 40% in size
ATXN2 expr inh: reduces ATXN2 reporter expression in HEK-293 cells. HEK-293 ATXN2-luciferase reporter, luminescence, 24 h. 0.72% of 360,000 active. Potency, µM (highest dose often 57 µM), actives largely listed as inhibitors. AID 1745845; further: nearly all actives have a fitted effect of over 55% in size
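qHTS (up to 57 uM final) was run with 24 h compound exposure of reporter cells at 37 °C. Each well was multiplexed: SteadyGlo luminescence measured ATXN2-luciferase expression after a fluorogenic Gly-Phe-AFC viability readout (25 uM final).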
Gal4-VP16 FLuc: Gal4-VP16 reporter inhibition counter-screen. Drosophila S2 Gal4-VP16 UAS-luciferase, luminescence, 20 h. Potency, µM (series often up to 53.6 µM), most hits filed as inhibitors. 3.5% of 310,000 active. AID 2546;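 further: Gal4-VP16 expression switched on by copper sulfate through the metallothionein promoter; nearly all actives have a fitted effect of over 50% in size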
TGFb inhibitor: blocks TGF-b signaling; Potency, µM (titrated, usually from 46.1 µM), most hits filed as inhibitors; HepG2 CAGA-GFP TGF-b/SMAD3 reporter, GFP fluorescence, 18 h; TGF-beta stimulated, 500 pg/mL final; 1.2% of 410,000 active; AID 588855; further: nearly all actives have a fitted effect of over 65% in size
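Inhibition of TGF-beta-driven CAGA-GFP reporter expression in HEPG2 cells is measured by cellular GFP fluorescence after 18 h stimulation with 500 pg/mL recombinant TGF-beta in 1% FBS medium at 37 degrees C.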
Numbers stand for hits; i = inactive; ? = inconclusive; nt = no result shown; [ ] = another dose, or the depositor's remark. Rows were chosen to be rich in hits. Some 6.3% of all compounds tested hit in one or more screens of this group. The call rests on the fitted dose curve; in most records, active means well fitted curve in the direction sought with a large enough effect; inconclusive means small, poorly fitted or top-dose-only effect, or another doubt; inactive means no such curve, though single readings can be large; an effect the other way counts as inactive or inconclusive.

SMILES	HepG2 tox	RORg inh	ATXN viability	ATXN2 expr inh	Gal4-VP16 FLuc	TGFb inhibitor
CC(C)Oc1cccc(C(=O)NC(=S)N2CCN(c3ccc(C(F)(F)F)cc3[N+](=O)[O-])CC2)c1	i	0.447µM	i	i	1.12µM	?
C/C(=N\NC(=O)c1ccccc1)c1ccc(N2CCOCC2)cc1	i	i	i	i	i	i
Fc1ccc(F)c(NC(=S)NCCc2ccccc2)c1	i	4.47µM	i	i	?	i
O=C(NNc1cc(N2CCOCC2)nc(N2CCOCC2)n1)c1ccc(Cl)c(Cl)c1	i	14.1µM	i	i	?	i
COc1ccc(C2=NS(=O)(=O)N(C)C(C(=O)N3CCc4ccccc4C3)=C2)cc1OC	i	?	i	?	?	i
CN(C)CC(C)(C)CNC(=O)c1cnn(-c2ncc3c(n2)-c2ccccc2CC3)c1-c1ccco1	nt	nt	i	nt	nt	nt
Cc1ccc(Cn2cccc2/C=N/NC(=S)Nc2ccc(C)cc2)cc1	i	0.4µM	i	i	4µM	i
CCCN(C)C1CN(Cc2cn(Cc3ccc(OC)cc3)nn2)S(=O)(=O)C1 (stereo not drawn)	nt	nt	i	i	nt	nt
O=C1C=CC(=O)N1c1cccc(-c2ccccc2)c1	i	i	?	i	i	11µM
COc1ccccc1/C=C1\NC(=S)N(CC2CCCO2)C1=O (stereo not drawn)	i	i	i	i	13µM	i
NC(CCc1ccccc1)c1csc(Nc2ccc(C(=O)c3ccccc3)cc2)n1 (stereo not drawn)	15.8µM	nt	?	?	nt	?
CN(C)Cc1nc2c(c(=O)[nH]1)C(C)(C)Cc1ccccc1-2	i	?	i	i	?	i
CCn1ccnc1CN(C)C(=O)c1cc(COc2ccc(OC)c3ccccc23)on1	i	i	i	i	28.2µM	i
CC1CCN(S(=O)(=O)c2ccc(C(=O)Nc3nnc(C4=COCCO4)o3)cc2)CC1	i	1.12µM	i	i	1µM	i
O=[N+]([O-])c1ccc(CS(=O)c2ccccc2)cc1 (stereo not drawn)	i	nt	i	i	nt	?
COc1ccc(NC(=O)c2sc3nc(C)c(C(=O)Nc4ccc(C)cc4C)c(-c4ccc(C)o4)c3c2N)cc1	i	nt	i	i	nt	i
COc1cc(Cl)cc(/C=C/c2ccc3cccc(O)c3n2)c1OC	i	5µM	?	i	i	i
CC(C)c1ccc2[nH]c(O)c(N=NC(=O)c3ccc(CSc4nncn4C)cc3)c2c1	i	i	i	i	i	i
Cc1ccc(S(=O)(=O)N2CCCN(c3nc(-c4cccs4)nc4ccccc34)CC2)cc1	i	nt	nt	nt	nt	?
COc1cccc(OCC(=O)NNC(=S)Nc2ccc(Cl)cc2Cl)c1	i	16µM	i	i[11.3 µM]	i	i
CCOc1cc(CNCCCN2CCOCC2)cc(Br)c1OCC(=O)Nc1cccc(C(F)(F)F)c1	18µM	?	nt	22µM	?	?
COc1cc(/C=N/NC(=O)c2c(-c3c(Cl)cccc3Cl)noc2C)ccc1OCC(N)=O	i	nt	i	i	nt	i
CCOc1ccc(-c2c(C(=O)N/N=C(\C)c3ccccc3OC)nnn2-c2nonc2N)cc1	i	5.62µM	i	i	i	i
CC(C)c1ccc(NC(=O)c2ccc3c(c2)CCCN3S(C)(=O)=O)cc1	i	nt	?	i	nt	i
Cc1ccc(/C=C2\C(=O)NC(=O)N2C)o1	i	i	i	i	i	i
SMILES	HepG2 tox	RORg inh	ATXN viability	ATXN2 expr inh	Gal4-VP16 FLuc	TGFb inhibitor
CN(C)Cc1ccccc1-c1ccc2ncnc(N3CCOCC3)c2c1	nt	i	nt	nt	i	nt
COc1ccc(Cl)cc1C(=O)NNC(=S)NC(=O)c1cc(-c2ccc(Cl)cc2)nc2ccccc12	i	1.26µM	i	i	?	i
CCOC(=O)c1ccc(NC(=O)c2c(NC(=O)CCC(=O)O)sc3c2CCCCC3)cc1	i	10µM	i	i	i	i
CCOC(=O)c1c(-c2ccc(C)o2)csc1NC(=O)CN1CCOCC1	i	i	i	i	i	i
CCOC(=O)CSc1nc2cc(OC)c(OC)cc2cc1C#N	i	nt	nt	nt	nt	i
CCC1CCCCN1C(=O)c1cc(COc2ccc3ncccc3c2)on1 (stereo not drawn)	i	?	i	i	2.82µM	i
O=C(CSc1ncc(-c2ccccc2)n1CC1CCCO1)N1CCCCC1 (stereo not drawn)	i	i	i	i	i	?
O=C(Cn1cncn1)N/N=C/c1ccccc1O	i	8.9µM	i	i	?	i
CC1(C)C2CC=C(/C=N/n3cnnc3)C1C2 (stereo not drawn)	i	i	i	i	i	i
CCN1/C(=C2/SC(=S)N(C)C2=O)C=Cc2cc(C)ccc21	i	nt	i	i	nt	i
COc1ccc(S[C@@H](CCN2CC[C@H](C)CCC2=O)c2ccccc2)cc1	i	nt	?	?	nt	15.8µM
Cc1ccc(C)c(NC(=S)NNC(=O)c2ccco2)c1	i	2.24µM	i	i	i	?
COc1cc(NC(=O)CCCN2C(=O)CCn3nc(-c4cn(C)c5ccccc45)cc32)cc(OC)c1	i	nt	?	?	nt	?
CCC1CCCCN1C(=S)NC1CCCCC1 (stereo not drawn)	i	10µM	i	i	?	i
CCOc1cc(OCC)cc(C(=O)N2CCC[C@H]2C(=O)N2CCC[C@H]2C(=O)NCc2ccccn2)c1	nt	nt	i	i	nt	nt
CCCOc1ccc(Cn2cnc3ccccc32)cc1	i	16µM	i	i	?	i
COc1cc(/C=N/Nc2cccc3cccnc23)cc(OC)c1O	i	10µM	?	nt	?	i
CCc1ccc(OCC(=O)N(Cc2cccs2)c2ccc(Cl)cc2)cc1	i	nt	?	i	nt	16µM
O=C(Nc1nnc(-c2cccs2)o1)c1cccc(Oc2ccccc2)c1	i	0.28µM	nt	?	0.56µM	?
COc1cc(OC)c(-c2nn3c(-c4cc(C)[nH]n4)nnc3s2)cc1OC	i	nt	nt	nt	nt	i
CCC(=O)N1CCc2cc(S(=O)(=O)NCCC(=O)Nc3ccc(C)cc3)ccc21	i	nt	i	i	nt	i
Cc1cc(C)cc(C(=O)Nc2nc3ccccc3[nH]2)c1	i	6.3µM	i	i	10µM	i
Cc1cccc(C(=O)NNC(=S)NC(=O)c2ccccc2)c1	i	nt	i	i	nt	i
C/C(=N\Nc1nc2ccccc2[nH]1)c1ccc(N2CCOCC2)cc1	i	3.2µM	?	i	?	i
S=C(Nc1ccc(Br)cc1Cl)NN1CCOCC1	i	3.5µM	i	i	18µM	i
CCOC(=O)c1csc(Nc2nc3ccc(F)cc3s2)n1	i	7.9µM	?	i	?	i
O=C(Nc1nc2ccc(F)cc2s1)c1nc(S(=O)(=O)Cc2ccccc2F)ncc1Cl	7.08µM	nt	11.2µM	25.1µM	nt	6.31µM
